In PubChem BioAssay:
The source made the active and inactive calls. Unless noted, the rule behind the calls is not given here.

Legend:
[1] = HepG2 liver cancer cell viability effects, profiling panel, resazurin fluorescence, 24 h, PK04 Diversity Set (AID 1172); conditions: higher = more signal
[2] = basal S. cerevisiae growth modulation, no modifier, primary screen, OD600, strain BY4716, 24 h, basal condition (AID 1173); conditions: OD600, 24 h, higher = more signal, called active from +8 up or from −8 down
[3] = MM1S myeloma cell viability, profiling panel, resazurin fluorescence, basal, 24 h, PK04 Diversity Set (AID 1174); conditions: higher = more signal, called active from +8 up or from −8 down;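 note: MM1S multiple myeloma cell line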
[4] = biological target: Dihydroorotate dehydrogenase (quinone), mitochondrial (Plasmodium falciparum (isolate 3D7)) (UniProt Q08210); test: PfDHODH enzyme inhibitors, primary screen, biochemical, C-terminal His tag, absorbance 600 nm (AID 1175); conditions: DCIP absorbance 600 nm, higher = more signal, called active from +8 up or from −8 down;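 note: recombinant parasite enzyme with a five histidine tag at its C terminus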
Sequence of Dihydroorotate dehydrogenase (quinone), mitochondrial (Plasmodium falciparum (isolate 3D7)) (Q08210 whole entry, looked up): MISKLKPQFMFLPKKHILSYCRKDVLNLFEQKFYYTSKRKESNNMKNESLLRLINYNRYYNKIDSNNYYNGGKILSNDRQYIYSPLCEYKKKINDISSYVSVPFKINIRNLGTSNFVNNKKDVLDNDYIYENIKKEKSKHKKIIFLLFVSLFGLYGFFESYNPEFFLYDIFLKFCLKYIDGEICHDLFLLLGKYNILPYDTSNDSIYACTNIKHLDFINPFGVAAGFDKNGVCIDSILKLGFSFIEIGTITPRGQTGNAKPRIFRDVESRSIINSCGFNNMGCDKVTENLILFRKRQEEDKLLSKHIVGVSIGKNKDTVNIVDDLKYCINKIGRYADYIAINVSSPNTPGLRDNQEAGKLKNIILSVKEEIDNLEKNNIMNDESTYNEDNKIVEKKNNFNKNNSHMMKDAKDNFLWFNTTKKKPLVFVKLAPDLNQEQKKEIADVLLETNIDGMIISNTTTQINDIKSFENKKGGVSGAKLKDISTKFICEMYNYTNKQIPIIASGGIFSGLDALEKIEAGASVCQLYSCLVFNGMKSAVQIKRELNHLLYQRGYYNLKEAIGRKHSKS

[5] = P. aeruginosa biofilm formation inhibitors, primary screen, strain PAO1, LB-PBS medium, absorbance 600 nm (AID 1176); conditions: P. aeruginosa PAO1 growth/biofilm, A600, 12 h; higher = more signal
[6] = S. cerevisiae RM11-1a growth modifiers, primary screen, strain RM11-1a, OD600, basal, 24 h (AID 1177); conditions: OD600, 24 h, higher = more signal, called active from +8 up or from −8 down;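 note: cultures grown under basal conditions with no added stressor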
[7] = E. coli acrAB mutant growth effects, primary screen, E. coli filamentation inducers, strain DRC39, OD650, 24 h (AID 1178); conditions: higher = more signal, called active from +8 up or from −8 down;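 note: growth measured as culture turbidity by optical density at 650 nm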
[8] = E. coli acrAB mutant growth effects, primary screen, E. coli filamentation inducers, strain DRC39, OD650, 48 h (AID 1179);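 note: screen aims at cell division blockers that make cells filament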; conditions: E. coli DRC39 delta-acrAB growth, higher = more signal, called active from +8 up or from −8 down
[9] = RPMI8226 myeloma cell viability, profiling panel, resazurin fluorescence, basal, 24 h, PK04 Diversity Set (AID 1180); conditions: higher = more signal;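 note: RPMI8826 multiple myeloma cell line at 5000 cells per well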
[10] = biological target: E3 ubiquitin-protein ligase XIAP (Homo sapiens) (UniProt P98170); test: XIAP binders, primary screen, biophysical, small-molecule microarray, fluorescence 635 nm (AID 1181); conditions: small-molecule microarray binding, higher = more signal;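 note: score merges 667 nm emission and signal to noise over triplicate slides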
Sequence of E3 ubiquitin-protein ligase XIAP (Homo sapiens) (P98170 whole entry, looked up): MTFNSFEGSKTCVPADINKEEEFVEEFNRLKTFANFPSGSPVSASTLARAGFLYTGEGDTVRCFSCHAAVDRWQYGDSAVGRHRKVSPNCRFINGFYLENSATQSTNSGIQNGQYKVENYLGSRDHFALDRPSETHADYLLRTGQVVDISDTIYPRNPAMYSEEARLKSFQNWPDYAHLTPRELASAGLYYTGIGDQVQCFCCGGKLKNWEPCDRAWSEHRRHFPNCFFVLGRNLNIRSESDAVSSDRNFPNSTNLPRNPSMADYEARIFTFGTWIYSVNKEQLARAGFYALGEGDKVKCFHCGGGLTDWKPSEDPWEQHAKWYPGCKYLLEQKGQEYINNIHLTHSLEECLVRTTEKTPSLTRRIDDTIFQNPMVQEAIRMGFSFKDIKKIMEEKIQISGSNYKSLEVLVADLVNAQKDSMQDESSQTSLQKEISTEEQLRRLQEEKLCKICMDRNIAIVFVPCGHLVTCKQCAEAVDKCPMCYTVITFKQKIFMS

[11] = test system: XIP peptide (Xip251-270) binding; test: small-molecule binders of XIP peptide, primary screen, biochemical, small-molecule microarray, fluorescence 635/667 nm, 0.1 µg/mL protein (AID 1182); conditions: fluorescent protein binding, 635 nm, higher = more signal, called active from +8 up or from −8 down
XIP peptide (Xip251-270) = test: small-molecule binders of XIP peptide, primary screen, biochemical, small-molecule microarray, fluorescence 635/667 nm, 0.5 µg/mL protein (AID 1183); conditions: small-molecule microarray binding, fluorescence 635 nm; higher = more signal
[12] = Plasmodium falciparum growth inhibition, primary screen, strain 3D7, DAPI fluorescence, 100 nL (AID 1184);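 note: parasites grown inside human red blood cells in medium with human serum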; conditions: P. falciparum 3D7 growth, 3 d, higher = more signal
[13] = biological target: Homeobox protein Hox-A13 (Mus musculus) (UniProt Q62424); test: inhibitors of HoxA13-DNA binding, primary screen, biochemical, fluorescence polarization, labeled oligonucleotide (AID 1185); conditions: 15 min, higher = more signal, called active from +8 up or from −8 down
Sequence of Homeobox protein Hox-A13 (Mus musculus) (Q62424 whole entry, looked up): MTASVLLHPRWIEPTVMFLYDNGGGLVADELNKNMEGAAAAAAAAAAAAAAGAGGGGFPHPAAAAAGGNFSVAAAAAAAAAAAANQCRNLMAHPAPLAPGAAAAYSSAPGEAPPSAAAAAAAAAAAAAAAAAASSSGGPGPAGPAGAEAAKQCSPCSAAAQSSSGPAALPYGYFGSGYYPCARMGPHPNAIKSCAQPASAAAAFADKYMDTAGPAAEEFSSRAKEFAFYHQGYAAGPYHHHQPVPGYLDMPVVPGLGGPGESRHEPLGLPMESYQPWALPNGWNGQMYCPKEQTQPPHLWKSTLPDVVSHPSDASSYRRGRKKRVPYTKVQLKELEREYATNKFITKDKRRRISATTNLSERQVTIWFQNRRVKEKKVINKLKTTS

[14] = inhibitors of hydroxyurea-induced Chk1 phosphorylation, primary screen, imaging, HeLa, phospho-Chk1 antibody, percent positive cells (AID 1186); conditions: hydroxyurea-induced phospho-Chk1 immunofluorescence imaging, higher = more signal
[15] = inhibitors of hydroxyurea-induced Chk1 phosphorylation, primary screen, imaging, HeLa, phospho-Chk1 nuclear intensity (AID 1187); conditions: hydroxyurea-induced phospho-Chk1 immunofluorescence imaging, higher = more signal

Compound	z-score [1]	z-score [2]	z-score [3]	composite z-score [4]	z-score [5]	z-score [6]	z-score [7]	z-score [8]	z-score [9]	composite z-score [10]	composite z-score [11]	composite z-score (XIP peptide (Xip251-270))	z-score [12]	z-score [13]	z-score [14]	z-score [15]
Cc1ccc(F)cc1S(=O)(=O)N[C@H]1CCN(Cc2ccc(OC(C)C)cc2)C1	-0.757	-9.28 (active)	-1.1 (inactive)	-0.0588 (inactive)	-0.107 (inactive)	0.297 (inactive)	-1.42 (inactive)	-2.48 (inactive)	-1.19	-0.0773	0.479 (inactive)	0.338	0.646	-5.72 (inactive)	-0.0604 (inactive)	0.581 (inactive)
CN1C(=O)C2C=CC(C(O)c3ccc(-c4ccccc4)s3)N(NC(=O)OC(C)(C)C)C2C1=O (centres undefined)	-0.807	0.537 (inactive)	-0.629 (inactive)	0.63 (inactive)	1.08 (inactive)	0.432 (inactive)	0.28 (inactive)	-0.0168 (inactive)	-0.694	-0.162	0.359 (inactive)	0.912	0.428	-4.15 (inactive)	0.307 (inactive)	0.239 (inactive)
CC1CC/C=C\[C@H]2OC34C=CCN(c5ccc6ccccc6c5)C(=O)[C@H]3N(C(C)CO)C(=O)[C@@H]4C2C(=O)O1 (some centres undefined)	-0.0727	-0.36 (inactive)	-0.304 (inactive)	0.631 (inactive)	-0.236 (inactive)	0.853 (inactive)	0.0825 (inactive)	0.509 (inactive)	0.762	-0.208	-0.0371 (inactive)	-0.691	-0.338	-4.97 (inactive)	0.0352 (inactive)	-0.228 (inactive)
CC(C)C(=C=CC[C@H](O)c1ccccc1OCCO)C[C@H](O)c1cc(Cl)cc(Cl)c1O	0.271	-5.59 (inactive)	-0.702 (inactive)	-2 (inactive)	0.731 (inactive)	-0.17 (inactive)	0.215 (inactive)	-0.0849 (inactive)	-0.628	-0.0448	0.35 (inactive)	0.622	-1	-4.67 (inactive)	0.425 (inactive)	0.353 (inactive)
